# LDHA block: LDHA (human) enzyme inhibition; activity change, % (values are at about 110 or 230 µM); P00338; purified LDHA, NADH/diaphorase-resazurin fluorescence; stronger effect = lower value; hit rate 0.15% among 480,000; in the data active means activity change below about -30%; inconclusive means mostly about -25% to -30%;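 further: plate controls were DMSO wells for no effect and wells without enzyme for full effect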
#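 LDH5 2 nM; NADH 0.06 mM, pyruvate 0.2 mM; 200 mM Tris pH 7.4, EDTA, Tween-20; 5 min RT. Detection: diaphorase 0.133 mg/mL + resazurin 37 µM, fluorescence ex540/em590 at 0 and 20 min; normalized to enzyme-free and DMSO wells.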
# GLP1R cytotox: cytotoxic in the GLP-1 receptor inverse agonist counter-screen; AID 624418; Potency, µM (highest dose often 38.3 µM), inactives show at the highest dose activity change, negative = inhibition, usual class: inhibitors; HEK293 cAMP-luciferase reporter cells, luminescence, 24 h; hit rate 0.13% among 410,000;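 further: loss of luciferase light is scored as toxicity; potency means the concentration at half of the fitted maximal effect; on the % scale 0 is the no-effect control and ±100 the full control effect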
#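 Step one: seed cells (200 cells/uL, DMEM with 10% Nu serum, 1% pen-strep). Step two: 12-hour incubation at 37 deg C. Step three: pin 23 nL compound, incubate 24 hr. Step four: add luciferase reagent, read luminescence 12 min later.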
# GLP-1R inv ag: GLP-1 receptor (human) inverse agonism | P43220 | HEK293 GLP-1R CRE-luciferase, luminescence, 24 h; GLP-1R form is constitutively active | Potency, µM (series often up to 38.3 µM), for inactives: at the highest dose activity change, negative = inhibition, actives largely listed as inhibitors | hit rate 1.6% among 410,000 | AID 624417; further: potency means the concentration at half of the fitted maximal effect; on the % scale 0 is the no-effect control and ±100 the full control effect; nearly all actives have a fitted effect of over 55% in size
# Target sequence (P43220 whole entry, looked up): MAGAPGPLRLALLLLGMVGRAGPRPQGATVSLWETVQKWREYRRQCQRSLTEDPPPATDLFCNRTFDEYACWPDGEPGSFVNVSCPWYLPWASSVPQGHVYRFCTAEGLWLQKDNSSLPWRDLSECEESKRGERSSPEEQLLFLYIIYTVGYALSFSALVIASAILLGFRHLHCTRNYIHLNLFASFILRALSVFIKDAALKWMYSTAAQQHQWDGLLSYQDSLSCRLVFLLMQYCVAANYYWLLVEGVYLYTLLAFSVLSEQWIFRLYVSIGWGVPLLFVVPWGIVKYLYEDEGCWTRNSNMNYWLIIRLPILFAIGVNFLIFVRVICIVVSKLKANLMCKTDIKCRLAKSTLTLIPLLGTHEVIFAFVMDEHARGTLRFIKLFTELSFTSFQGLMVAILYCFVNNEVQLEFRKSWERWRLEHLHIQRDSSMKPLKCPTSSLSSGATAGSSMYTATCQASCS
#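 qHTS in 1536-well format: reporter HEK293 cells expressing constitutive GLP-1R activity in DMEM + 10% Nu serum, 24 hr with compounds at 37 deg C, luminescence read after 12 min with detection reagent.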
# mIDH1 inhibitor: human IDH1 R132H inhibition; O75874; IDH1-R132H enzyme, NADPH consumption, diaphorase/resazurin fluorescence; Potency, µM (series often up to 76.6 µM), inactives show at the highest dose activity change, negative = inhibition, hits mostly inhibitors; hit rate 0.093% among 390,000; AID 602179; further: potency means the concentration at half of the fitted maximal effect; on the % scale 0 is the no-effect control and ±100 the full control effect; nearly all actives have a fitted effect of over 65% in size
#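 IDH1-R132H (0.5 ug/mL) preincubated 30 min with compound, then NADPH (0.016 mM) and alpha-KG (2 mM) added; 80 min at RT, pH 7.5. Remaining NADPH coupled via diaphorase/resazurin to fluorescence (540/590 nm); concentration-response curves normalized to no-enzyme control.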
# GLP1R ag: GLP-1 receptor (human) agonism | P43220 | Potency, µM (titrated, usually from 45.6 µM), without a hit: top-dose activation, most hits filed as activators | HEK293 GLP-1R CRE-luciferase, luminescence, 4-6 h; cells express a hypersensitive GLP-1R form | hit rate 0.007% among 380,000; further: potency means the concentration at half of the fitted maximal effect; % of control where 0% means no effect
# PTHR1 ag: PTHR1 (human) receptor agonism | Q03431 | hit rate 0.075% among 410,000 | AID 743266 | Potency, µM (doses to about 115 µM), for inactives: at the top dose activation, most hits filed as activators | HEK293 GP2 PTHR1 cells, GloSensor cAMP luminescence, 1 h; further: potency means the concentration at half of the fitted maximal effect; nearly all actives have a fitted effect of over 55% in size
#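 HEK-293-derived GP2 cells expressing PTHR1 and a GloSensor cAMP reporter, 3,000/well, plated overnight, given luciferin plus IBMX (each 0.5 mM as added) for 1 h at 37 °C, then compound for 1 h at 37 °C. Luminescence was read after 15 min at room temperature.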
# Active calls of the source: *; i = inactive; ? = inconclusive; . = not tested or not shown; ! = not confirmed by another sample; [ ] = remark or other dose. Rows were chosen to be rich in hits. Some 1.7% of all compounds tested hit in one or more screens of this group. Unless noted, the call rests on the fitted dose curve; in most records, active means well fitted curve in the direction sought with a large enough effect; inconclusive means small, poorly fitted or top-dose-only effect, or another doubt; inactive means no such curve, though single readings can be large; an effect the other way counts as inactive or inconclusive.
SMILES,LDHA block,GLP1R cytotox,GLP-1R inv ag,mIDH1 inhibitor,GLP1R ag,PTHR1 ag
COc1ccc(CC(=O)Nc2nc(-c3ccc(F)c(F)c3)cs2)cc1,-3.8,-0.9%,11.2µM*,-4.0%,8.4%,-33.9%
O=C(c1cc([N+](=O)[O-])ccc1N1CCCCC1)N1CCc2ccccc21,0.6,?,2µM*,-1.7%,7.5%,-26.1%
CN1CCN(C(=O)c2cc3c(c(-c4cccc(-c5cc6ccccc6o5)c4)n2)[C@H](CCO)N(S(=O)C(C)(C)C)C3)CC1 (stereo partly specified),-0.1,5.0%,-1.9%,.,-3.4%,-15.6%
Clc1cccc2c1Sc1ccccc1CC2N1CCNCC1 (stereo unspecified),-9.8,?,?,3.8%,11.2%,i
CCOC(=O)C1=C(NC(=S)NC(=O)c2ccccc2)c2ccccc2CC1C(C)C (stereo unspecified),-1.8,?,3.16µM*,0.5%,4.8%,-0.8%[57.5 µM]
Cc1ccc(CNC(=O)c2cc3c(s2)-c2ccccc2SC3)cc1,3.7,-10.9%,?,.,.,i
O=C(Nc1ccc(Cl)cc1)NC1CCCCC1Cc1ccco1 (stereo unspecified),-1.1,-29.8%,10µM*,1.3%,-13.1%,-17.6%[57.5 µM]
Cc1c(Cl)c([N+](=O)[O-])nn1Cc1ccc(C(=O)N/N=C\c2cccc(Br)c2)o1,-11.2,-14.7%,10µM*,10.4%,-4.9%,-3.1%
Cc1cc(O)c(C(C)C)cc1NC(=O)Nc1cccc2ccccc12,11.0,-5.0%,6.31µM*,2.1%,18.1%,-19.7%
O=c1c2c([nH]n1-c1ccccc1)C[C@@H](C1CCCCC1)O[C@H]2c1ccc(F)cc1,1.7,-29.4%,2.24µM*,.,-2.8%,-18.3%
O=Cc1ccc(OCc2ccccc2Cl)c(Cl)c1,-3.5,.,.,.,.,.
Cc1[nH]c2ccccc2c1SCCNC(=O)c1ccc(Br)o1,-3.5,-20.6%,11.2µM*,-3.7%,3.5%,-10.2%[57.5 µM]
FC(F)Oc1ccc(NC(=S)NC23CC4CC(CC(C4)C2)C3)cc1,-0.8,?,4.47µM*,7.1%,5.8%,-78.0%
CN(C)c1ccc(-c2ccnc3c2CC(C)(C(=O)NCc2cccs2)O3)cc1 (stereo unspecified),1.6,?,?,.,-1.4%,-22.9%
Cc1cccc(COC(=O)C2=NN(C3CCS(=O)(=O)C3)C(=O)CC2)c1 (stereo unspecified),2.4,.,.,.,.,.
O=C(CNc1ccc(Br)cc1)Nc1ccc(S(=O)(=O)N2CCCC2)cc1,-3.8,-27.4%,10µM*,2.6%,-15.1%,-9.8%
CC(NC(=O)c1ccc(F)cc1)c1ccc2c(c1)CCCC2 (stereo unspecified),-0.3,1.3%,10µM*,0.4%,0.6%,-14.0%[57.5 µM]
Cc1ccc(C(=O)NCCNc2ccc([N+](=O)[O-])cc2C(F)(F)F)cc1,2.2,?,10µM*,0.6%,1.6%,-4.3%
O=C(Nc1ccc(Cl)cc1)NC1CCCC1Cc1ccco1 (stereo unspecified),0.0,9.6%,5.62µM*,4.7%,-7.1%,-40.0%
Clc1ccc(-c2cc3ccccc3nc2N2CCOCC2)cc1,-8.9,3.5%,10µM*,10.8%,7.1%,-36.9%
CC1=C2C(=O)CC(c3ccc(F)cc3)CC2=Nc2ccccc2N1 (stereo unspecified),2.9,.,.,.,.,.
Cc1ccc(C(=O)NC(C)C2CCCO2)cc1 (stereo unspecified),1.9,.,.,.,.,.
Cc1cc(C)nc(-n2nc(C)cc2NC(=O)CN2CCCC2)n1,0.6,?,?,5.8%,8.3%,2.6%
O=C(N/N=C/c1cccs1)C1CC1,-14.1,.,.,.,.,.
CC(C)N(Cc1nc(-c2ccc(Cl)cc2)no1)C(=O)/C=C/c1ccccc1,3.9,-1.4%,11.2µM*,-1.9%,2.3%,i
SMILES,LDHA block,GLP1R cytotox,GLP-1R inv ag,mIDH1 inhibitor,GLP1R ag,PTHR1 ag
CN(Cc1ccccc1F)C(=O)c1ccc(Oc2ccccc2)cc1,0.2,-3.9%,?,9.1%,6.3%,-5.4%
O=S(=O)(Cc1ccc(Cl)cc1)Nc1nc2c(s1)CCCC2,-0.2,.,.,.,.,.
O=C(Cn1c(=O)oc2cc(S(=O)(=O)N3CCCCC3)ccc21)NCc1ccc(Cl)cc1,-5.0,-19.3%,12.6µM*,-2.9%,.,-32.5%
Cc1[nH]c2ccccc2c1CCN(Cc1cccnc1)C(=S)Nc1ccc(F)cc1,-1.5,1.6%,?,-5.8%,1.3%,-4.7%
CN(C)S(=O)(=O)c1cccc(NC(=S)NC2CCCCC2)c1,-2.2,-6.0%,11.2µM*,20.6%,4.1%,-5.1%
CCCC1=Nc2cc(C(=O)NCC(C)c3ccccc3)ccc2Sc2ccccc21 (stereo unspecified),1.1,?,3.16µM*,-7.2%,-1.9%,i
Oc1[nH]c2ccc(Br)cc2c1N=NC(=S)NCC1CCCO1 (stereo unspecified),1.0,?,13.3%,4.9%,1.5%,i
Cc1ccc2c(c1)c1c(n2CC(O)CN2CCC(C)CC2)CCCC1 (stereo unspecified),1.1,?,5.62µM*,-0.2%,-2.5%,?
CCOC(=O)c1ccc(N=c2sc(C(=O)OC)cc(=O)n2Cc2ccco2)cc1,1.5,?,4.47µM*,-6.5%,6.5%,-5.9%
Cc1c(C(=O)NCC(c2ccco2)N2CCCC2)sc2ccccc12 (stereo unspecified),5.8,-1.4%,8.91µM*,1.6%,12.7%,i
CC(NC(=O)CN(C)CC(=O)Nc1ccc(Cl)c(C(F)(F)F)c1)c1ccccc1 (stereo unspecified),-3.8,5.8%,10µM*,3.1%,-4.2%,-36.1%
CC1c2[nH]c3ccccc3c2CCN1C(=O)Nc1ccccc1 (stereo unspecified),-2.9,7.2%,?,1.1%,-16.1%,-19.5%
CCN(CC)S(=O)(=O)c1cccc(NC(=O)CNC2CCCCCC2)c1,-10.9,-3.9%,7.94µM*,5.5%,-7.2%,i
Cc1ccc(NS(=O)(=O)c2ccc(C(=O)N3CCN(c4ccccn4)CC3)cc2)cc1,-2.2,-12.6%,?,-2.1%,1.3%,-35.0%
O=C(NNC(=O)C1C2CCCCC21)c1ccccc1Cl (stereo unspecified),-2.1,.,.,.,.,.
COC(=O)c1ccc(CCc2cc(O)c(Br)cc2O)cc1,38.0,-21.9%,65.8%,11.3%,4.5%,-36.7%
O=S1(=O)CCN2C(c3cc(Cl)ccc3Cl)=CSC2=N1,3.0,.,.,.,.,.
COc1ccc(Cc2nnc(NC(=O)c3cccc(NC(=O)c4ccccc4)c3)s2)cc1,-20.9,.,.,.,.,.
C/C(CC(=O)Nc1cc(Cl)ccc1Cl)=N\NC(N)=S,3.7,-27.3%,?,14.1%,2.5%,-15.1%
CN1c2ccccc2C(O)=C(C(=S)Nc2ccc(F)c(Cl)c2)S1(=O)=O,-6.6,10.6%,10µM*,-2.6%,-25.9%,-40.3%

# High-throughput results from PubChem.
